In PubChem BioAssay AID1159580 (chemical genetic matrix, 2015):
“And” between values parts separate entries of the source, which are not always exact repeats. Equal values may be shown once. In all, about 5,500 compounds went through this assay and about 2,000 (36%) were called active. Another 18% or so got no clear call; they are omitted. Rule as the data show it: active = normalized growth mostly below about 0.91 (no sharp cut-off); inconclusive = no clear call, values can overlap the other calls; inactive = mostly above about 0.92. The list shows a part of the results.

Assay: chemical genetic growth profiling, strain panel (AID 1159580);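 also: tested at 20 µM; growth read once vehicle control cultures reached saturation at 30 °C; 1 = growth at the plate median or of vehicle wells; lower values mean less growth of the strain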
Settings: S. cerevisiae deletion strains, growth OD

Measured: normalized growth

COc1ccc([C@@H](C)C(=O)c2ccc(O)cc2O)cc1
inactive: locus YAL021C, strain ccr4, stronger effect = lower value 0.987 | locus YAL026C, strain drs2, stronger effect = lower value 0.969 | locus YAL030W, strain snc1, stronger effect = lower value 0.983 | locus YBL061C, strain skt5, stronger effect = lower value 0.976 | locus YBR009C, strain hhf1, stronger effect = lower value 0.962 | locus YBR021W, strain FUR4, stronger effect = lower value 0.996 | locus YBR023C, strain chs3, stronger effect = lower value 0.974 | locus YBR171W, strain sec66, stronger effect = lower value 0.95 | locus YBR229C, strain ROT2, stronger effect = lower value 0.982 | locus YBR231C, strain swc5, stronger effect = lower value 0.983 | locus YBR279W, strain paf1, stronger effect = lower value 0.978 | locus YCL011C, strain gbp2, stronger effect = lower value 0.987 | locus YCL016C, strain dcc1, stronger effect = lower value 0.985 | locus YCL029C, strain bik1, stronger effect = lower value 0.96 | locus YCL061C, strain MRC1, stronger effect = lower value 0.994 | locus YCL069W, strain vba3, stronger effect = lower value 0.955 | locus YCR088W, strain abp1, stronger effect = lower value 0.967 | locus YDL005C, strain med2, stronger effect = lower value 0.969 | locus YDL035C, strain GPR1, stronger effect = lower value 0.98 | locus YDL040C, strain nat1, stronger effect = lower value 0.97 | locus YDL074C, strain BRE1, stronger effect = lower value 0.927 | locus YDL101C, strain DUN1, stronger effect = lower value 0.955 | locus YDL185W, strain tfp1, stronger effect = lower value 0.959 | locus YDL192W, strain arf1, stronger effect = lower value 0.931 | locus YDR001C, strain nth1, stronger effect = lower value 0.979 | locus YDR069C, strain doa4, stronger effect = lower value 0.965 | locus YDR101C, strain arx1, stronger effect = lower value 0.961 | locus YDR159W, strain sac3, stronger effect = lower value 0.969 | locus YDR162C, strain NBP2, stronger effect = lower value 0.937 | locus YDR195W, strain ref2 1.11 | locus YDR297W, strain sur2, stronger effect = lower value 0.994 | locus YDR318W, strain mcm21, stronger effect = lower value 0.93 | locus YDR334W, strain swr1, stronger effect = lower value 0.957 | locus YDR335W, strain msn5, stronger effect = lower value 0.968 | locus YDR388W, stronger effect = lower value 0.969 | locus YDR392W, strain spt3, stronger effect = lower value 0.749 | locus YDR502C, strain sam2, stronger effect = lower value 0.931 | locus YEL003W, strain gim4, stronger effect = lower value 0.962 | locus YEL037C, strain rad23, stronger effect = lower value 0.966 | locus YEL061C, strain CIN8 (second series), stronger effect = lower value 0.957 | locus YER015W, strain faa2, stronger effect = lower value 0.986 | locus YER016W, strain bim1, stronger effect = lower value 0.973 | locus YER110C, stronger effect = lower value 0.969 | locus YER111C, strain swi4, stronger effect = lower value 0.965 | locus YER155C, strain BEM2 (second series), stronger effect = lower value 0.952 | locus YER155C, strain BEM2, stronger effect = lower value 0.971 | locus YER167W, strain BCK2, stronger effect = lower value 0.973 | locus YFR010W, strain ubp6, stronger effect = lower value 0.979 | locus YGL078C, strain dbp3, stronger effect = lower value 0.981 | locus YGL167C, strain pmr1, stronger effect = lower value 0.96 | locus YGL173C, strain kem1, stronger effect = lower value 0.959 | locus YGL227W, strain vid30, stronger effect = lower value 0.983 | locus YGL240W, strain doc1, stronger effect = lower value 0.991 | locus YGL248W, strain PDE1, stronger effect = lower value 0.939 | locus YGL253W, strain hxk2, stronger effect = lower value 0.976 | locus YGR135W, strain pre9, stronger effect = lower value 0.948 | locus YGR252W, strain gcn5, stronger effect = lower value 0.92 | locus YHR013C, strain ard1, stronger effect = lower value 0.944 | locus YHR027C, strain rpn1, stronger effect = lower value 0.964 | locus YHR030C, strain SLT2, stronger effect = lower value 0.991 and 0.996 | locus YHR079C, strain IRE1 (second series), stronger effect = lower value 0.971 | locus YHR079C, strain IRE1, stronger effect = lower value 0.978 | locus YHR094C, strain hxt1, stronger effect = lower value 0.977 | locus YHR129C, strain ARP1, stronger effect = lower value 0.959 | locus YHR142W, strain chs7, stronger effect = lower value 0.929 | locus YHR200W, strain rpn10, stronger effect = lower value 0.982 | locus YIL066C, strain RNR3, stronger effect = lower value 0.961 | locus YIL073C, strain SPO22, stronger effect = lower value 0.955 | locus YIL125W, strain kgd1, stronger effect = lower value 0.98 | locus YIR030C, strain dcg1, stronger effect = lower value 0.973 | locus YJL092W, strain hpr5, stronger effect = lower value 0.978 | locus YJL095W, strain BCK1 (second series), stronger effect = lower value 0.987 | locus YJL095W, strain BCK1, stronger effect = lower value 0.864 and 0.977 | locus YJL115W, strain asf1, stronger effect = lower value 0.98 | locus YJL129C, strain trk1, stronger effect = lower value 0.878 | locus YJL134W, strain LCB3, stronger effect = lower value 0.989 | locus YJL154C, strain vps35, stronger effect = lower value 0.955 | locus YJL164C, strain tpk1, stronger effect = lower value 0.965 | locus YJL166W, strain qcr8, stronger effect = lower value 0.965 | locus YJL168C, strain set2, stronger effect = lower value 0.97 | locus YJL187C, strain SWE1 (second series), stronger effect = lower value 0.953 | locus YJL187C, strain SWE1, stronger effect = lower value 0.97 | locus YJR043C, strain POL32, stronger effect = lower value 1.03 | locus YJR066W, strain TOR1, stronger effect = lower value 0.873 | locus YKL009W, strain mrt4, stronger effect = lower value 0.963 | locus YKL068W, stronger effect = lower value 0.974 | locus YKL085W, strain MDH1 (second series), stronger effect = lower value 0.97 | locus YKL085W, strain MDH1, stronger effect = lower value 0.97 | locus YKL160W, strain elf1, stronger effect = lower value 0.975 | locus YKR026C, strain gcn3, stronger effect = lower value 0.97 | locus YKR091W, strain srl3, stronger effect = lower value 0.981 | locus YLL001W, strain dnm1, stronger effect = lower value 0.966 | locus YLL026W, stronger effect = lower value 0.988 | locus YLL041C, strain sdh2, stronger effect = lower value 0.953 | locus YLR027C, strain aat2, stronger effect = lower value 0.991 | locus YLR058C, strain SHM2, stronger effect = lower value 0.977 | locus YLR102C, strain apc9, stronger effect = lower value 0.969 | locus YLR113W, strain HOG1, stronger effect = lower value 1.01 | locus YLR221C, strain rsa3, stronger effect = lower value 0.971 | locus YLR258W, strain gsy2, stronger effect = lower value 0.954 | locus YLR262C, strain YPT6, stronger effect = lower value 0.738 | locus YLR268W, strain sec22, stronger effect = lower value 0.968 | locus YLR320W, strain mms22, stronger effect = lower value 0.895 | locus YLR342W, strain FKS1, stronger effect = lower value 0.96 | locus YLR357W, strain rsc2, stronger effect = lower value 1.03 | locus YLR370C, strain arc18, stronger effect = lower value 0.974 | locus YLR371W, strain rom2, stronger effect = lower value 0.921 | locus YLR384C, strain iki3, stronger effect = lower value 0.982 | locus YML016C, strain PPZ1, stronger effect = lower value 0.981 | locus YML032C, strain rad52, stronger effect = lower value 0.919 | locus YML120C, strain ndi1, stronger effect = lower value 0.976 | locus YML124C, strain tub3, stronger effect = lower value 0.968 | locus YMR058W, strain fet3, stronger effect = lower value 0.979 | locus YMR078C, strain ctf18, stronger effect = lower value 0.955 | locus YMR125W, strain sto1, stronger effect = lower value 0.961 | locus YMR129W, stronger effect = lower value 0.983 | locus YMR205C, strain PFK2, stronger effect = lower value 0.914 | locus YMR223W, strain ubp8, stronger effect = lower value 0.944 | locus YMR231W, strain pep5, stronger effect = lower value 0.972 | locus YMR307W, strain GAS1, stronger effect = lower value 0.692 | locus YNL067W, strain RPL9B, stronger effect = lower value 0.967 | locus YNL071W, strain lat1, stronger effect = lower value 0.948 | locus YNL153C, strain GIM3, stronger effect = lower value 0.953 | locus YNL183C, strain NPR1, stronger effect = lower value 0.915 | locus YNL209W, strain ssb2, stronger effect = lower value 0.975 | locus YNL233W, strain BNI4, stronger effect = lower value 0.934 | locus YNL248C, strain rpa49, stronger effect = lower value 0.976 | locus YNL250W, strain rad50, stronger effect = lower value 1.01 | locus YNL271C, strain bni1, stronger effect = lower value 0.975 | locus YNL298W, strain CLA4, stronger effect = lower value 0.945 | locus YNL322C, strain KRE1 (second series), stronger effect = lower value 0.986 | locus YNR049C, strain mso1, stronger effect = lower value 0.963 | locus YNR052C, strain pop2, stronger effect = lower value 0.943 | locus YOL012C, strain htz1 1.31 | locus YOR001W, strain rrp6, stronger effect = lower value 0.953 | locus YOR061W, strain CKA2, stronger effect = lower value 0.999 | locus YOR069W, strain VPS5, stronger effect = lower value 0.974 | locus YOR070C, strain gyp1, stronger effect = lower value 0.987 | locus YOR080W, strain dia2, stronger effect = lower value 0.975 | locus YOR083W, strain WHI5, stronger effect = lower value 0.973 | locus YOR106W, strain vam3, stronger effect = lower value 0.97 | locus YOR136W, strain idh2, stronger effect = lower value 0.967 | locus YOR144C, strain elg1, stronger effect = lower value 0.961 | locus YOR231W, strain MKK1, stronger effect = lower value 0.953 | locus YOR265W, strain rbl2, stronger effect = lower value 0.969 | locus YOR290C, strain snf2, stronger effect = lower value 0.982 | locus YOR316C, strain cot1, stronger effect = lower value 0.979 | locus YPL051W, strain arl3, stronger effect = lower value 0.975 | locus YPL078C, strain atp4, stronger effect = lower value 0.958 | locus YPL106C, strain sse1, stronger effect = lower value 1.02 | locus YPL240C, strain hsp82, stronger effect = lower value 0.965 | locus YPL241C, strain CIN2, stronger effect = lower value 0.971 | locus YPL256C, strain CLN2, stronger effect = lower value 0.969 | locus YPR119W, strain clb2, stronger effect = lower value 0.966 | locus YPR141C, strain kar3, stronger effect = lower value 0.98 | locus YPR167C, strain met16, stronger effect = lower value 0.965 | strain wtn01, stronger effect = lower value 0.94
active: locus YDR137W, strain rgp1, stronger effect = lower value 0.797 | locus YGL086W, strain mad1, stronger effect = lower value 0.921 | locus YKR001C, strain vps1, stronger effect = lower value 0.798 | locus YLR039C, strain RIC1, stronger effect = lower value 1.57 [resistant] | locus YLR262C, strain YPT6 (second series), stronger effect = lower value 0.788 | locus YLR330W, strain CHS5, stronger effect = lower value 0.888 | locus YLR418C, strain cdc73, stronger effect = lower value 0.796 | locus YNL307C, strain MCK1, stronger effect = lower value 0.761 | locus YOL147C, strain pex11, stronger effect = lower value 0.931 | locus YOR184W, strain ser1, stronger effect = lower value 0.866 | locus YOR270C, strain vph1, stronger effect = lower value 0.737 | locus YPR163C, strain tif3, stronger effect = lower value 0.86
